Assay results from PubChem BioAssay (NCATS).
Results filed as inconclusive are left out. Values without a mark were called inactive. Activity calls are given as the source filed them. The call rests on the fitted dose curve; tested in HEK293 reporter line.

experiment: qHTS for Inhibitors of the Functional Ribonucleoprotein Complex (vRNP) of Lassa (LASV) Arenavirus: LASV Primary Screen - GLuc reporter signal (AID 1347082); details: LASV minigenome vRNP, Gaussia luciferase reporter; series mostly up to 57.5 µM; activity change, negative = inhibition: at the top concentration; further: nearly all actives have a fitted effect of over 60% in size
On the % scale 0 is the no-effect control and ±100 the full control effect; potency means the concentration at half of the fitted maximal effect.

Compared with `Cc1cnc(C)c(C)n1`, `CC1=CCC(C(C)C)=CC1` is lower in “activity change, negative = inhibition” value: -5.88% [at 115 µM] for the first, -15.8% [at 115 µM] for the second.

Compared with `Cc1ccc(-c2ccccc2)cc1`, `CC/C=C\CC1=C(C)CCC1=O` is lower in “activity change, negative = inhibition” value: 2.41% [at 115 µM] for the first, -21% [at 115 µM] for the second.

Compared with `C=C(C)[C@@H]1CCC2=CCC[C@@H](C)[C@]2(C)C1`, `CC1CCC(=O)O1` (stereo not given) is higher in “activity change, negative = inhibition” value: -3.69% [at 115 µM] for the first, 2.13% [at 115 µM] for the second.

Compared with `O=C1CCCCCCCCCCCCCCO1`, `C=O` is higher in “activity change, negative = inhibition” value: 0.0649% [at 115 µM] for the first, 4.74% [at 115 µM] for the second.

First: O=C(O)CCCCCCCCCC(=O)O
Second: CCCCCCCC/C=C/CCCOC(C)=O
The “activity change, negative = inhibition” value of the first is higher: 13.4% [at 115 µM] for the first, -9.9% [at 115 µM] for the second.

First: C=C1CC[C@H](O)C/C1=C/C=C1\CCC[C@]2(C)[C@@H]([C@H](C)CCC(O)C(C)(C)O)CC[C@@H]12 (stereo not given in full)
Second: CC(C)CCC[C@@H](C)[C@@H]1CC[C@H]2C3=CC=C4CC(O)CC[C@]4(C)[C@H]3CC[C@@]21C (stereo not given in full)
The “activity change, negative = inhibition” value of the first is higher: -1.34% for the first, -5.05% for the second.

First: CC(=O)O[C@H](COc1c2ccoc2cc2oc(=O)ccc12)C(C)(C)O
Second: C/C=C(\C)C(=O)O[C@@H]([C@H](O)c1cc2ccc(=O)oc2cc1OC)C(C)(C)O
The “activity change, negative = inhibition” value of the first is higher: 2.63% for the first, 1.32% for the second.

Compared with `C[C@@H]1C(=O)CC2C(C)(C)CCC[C@]2(C)[C@@]1(O)CCc1ccoc1` (stereo not given in full), `CC(C)(O)c1ccc2c(c1)CCC1C(C)(C(=O)O)CCCC21C` (stereo not given) is higher in “activity change, negative = inhibition” value: -3.15% for the first, -2.54% for the second.

Compared with `COc1cc2c3c(c1OC)-c1cc(O)ccc1CC3NCC2` (stereo not given), `COc1cc2c(cc1OC)[C@@H]1Cc3cc4c(cc3[C@H](C2)N1C)OCO4` is lower in “activity change, negative = inhibition” value: -0.251% for the first, -5.29% for the second.

First: C/C=C/c1ccc2oc(-c3ccc(O)cc3)c(C)c2c1
Second: COc1ccc(-c2cnc(-c3cccnc3)o2)cc1
The “activity change, negative = inhibition” value of the first is higher: -0.139% for the first, -3.35% for the second.

First: COc1cc2ccc(=O)oc2cc1O
Second: Cc1c(O)ccoc1=O
The “activity change, negative = inhibition” value of the first is lower: 3.1% for the first, 3.9% for the second.

Going from `C=CCc1ccc(O)c(-c2cc(CC=C)ccc2O)c1` to `COC(=O)c1ccccc1-n1c(C)nc2ccccc2c1=O`, the “activity change, negative = inhibition” value rises from -3.8% to -0.434%.

Compared with `CO[C@H]1[C@@H](OC)CC(OC2OC(CO)C(O)C(O)C2O)/C(=C\C#N)[C@@H]1O` (stereo not given in full), `CO[C@H]1[C@@H]2C=CO[C@@H](O[C@H]3O[C@@H](CO)[C@H](O)[C@@H](O)[C@@H]3O)[C@@H]2[C@@]2(CO)O[C@@H]12` is higher in “activity change, negative = inhibition” value: -17.4% for the first, 0.111% for the second.

Going from `CC12CCC(=O)C=C1CCC1C2C(O)CC2(C)C(O)CCC12` (stereo not given) to `COc1cc(C(=O)O[C@@H]2CC3CC[C@]2(C)C3(C)C)ccc1O`, the “activity change, negative = inhibition” value falls from 7.66% to 3.31%.

First: CC(=O)OCC=C(C)C
Second: CC(=O)OC[C@H]1O[C@@H](Oc2cc(O)cc3oc(-c4ccc(O)cc4)cc(=O)c23)[C@H](O[C@@H]2O[C@@H](C)[C@H](O)[C@@H](O)[C@H]2O)[C@@H](O)[C@@H]1O
The “activity change, negative = inhibition” value of the first is lower: -11.8% for the first, -3.17% for the second.

Going from `CN1c2c(nc(N)[nH]c2=O)NCC1CNc1ccc(C(=O)NC(CCC(=O)O)C(=O)O)cc1` (stereo not given) to `Cc1nc2sccn2c(=O)c1CCN1CCC(=C(c2ccccc2)c2ccc(F)cc2)CC1`, the “activity change, negative = inhibition” value rises from -4.28% to 9.05%.

First: COC(=O)c1ccc(=O)c2nc3/c(=C/O)c(O)cc(=O)c3[nH]c12
Second: COc1ccc(C2OCC3(O)C(c4ccc(OC)c(OC)c4)OCC23)cc1OC (stereo not given)
The “activity change, negative = inhibition” value of the first is lower: 9.32% for the first, 17.6% for the second.

First: c1ccc(-c2ccncc2)cc1
Second: C=CCCC[C@@H]1OC(=O)CNC(=O)C([C@@H](C)CC)NC(=O)[C@@H]2CCCN2C(=O)C([C@@H](C)CC)OC(=O)[C@H](Cc2ccccc2)N(C)C(=O)[C@H](C(C)C)NC(=O)C1(C)C (stereo not given in full)
The “activity change, negative = inhibition” value of the first is higher: 7.3% for the first, 2.55% for the second.

With `CC1CC2CCCC(O)=C2C(=O)O1` (stereo not given) the “activity change, negative = inhibition” value was 18%.

`C[C@]12O[C@H](C[C@@]1(O)C(=O)O)n1c3ccccc3c3c4c(c5c6ccccc6n2c5c31)CNC4=O` showed an activity change, negative = inhibition of -19.8% [at 5.82 µM].

In the case of `CCCCC/C=C\C/C=C\C/C=C\C=C\C(O)CCCC(=O)O` (stereo not given), the activity change, negative = inhibition was -8.78% [at 0.757 µM].

For `C[C@H](NCc1ccc2c(c1)nc(NC(=O)c1ccc(-c3cn[nH]c3)s1)n2CCc1ccccc1)C(C)(C)C`, the Potency was 10.9 µM (active).
